Active and inactive are the calls of the source. How the source made its calls: active means hit-call score of the fitted dose curve at least 0.9, where 1 is the maximum; inactive means score below 0.9.
read-out: Interleukin 6 Receptor (IL6R), IL6R (gene 3570); assay: LTEA_HepaRG_IL6R: Life Technologies and Expression Analysis (LTEA) Assay for Interleukin 6 Receptor (IL6R) using HepaRG (AID 2283510); conditions: mRNA level, 48 h; actives raise or lower the signal;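 on AC50: TaqMan qRT-PCR signal normalized to ACTB GAPDH and POLR2A housekeeping genes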
Protocol: LTEA_HepaRG is a cell based, multiplexed-readout assay that uses HepaRG, a human liver cell line, with measurements taken at 48 hours after chemical dosing on a 96-well plate.LTEA_HepaRG_IL6R is one of 102 assay component(s) measured in the LTEA HepaRG cell culture assay. It is a marker of Inflammation.Data from the assay component LTEA_HepaRG_IL6R was analyzed into 1 endpoint. This assay endpoint, LTEA_HepaRG_IL6R, was analyzed with bidirectional fitting relative to DMSO as the negative control and baseline of activity. Using a type of inducible reporter, measures of mRNA induction for gain or loss-of-signal activity can be used to understand regulation of transcription factor activity. To generalize the intended target to other relatable targets, this assay endpoint is annotated to the cytokine receptor intended target family, where the subfamily is JAK-STAT cytokine receptor.
A total of 1060 chemcials from the ToxCast library were tested in eight-point concentration-response experiments. Cell culture and cytotoxicity assays were conducted at Thermo Fisher Scientific's Custom Services facility (Madison, WI). A single lot of human HepaRG cells (Thermo Fisher Scientific, Frederick, MD) was used for the cell culture experiments. 96-well format collagen type I coated plates of human HepaRG cells were prepared using established methods. Briefly, cryopreserved HepaRG cells were thawed, plated at a density of approximately 100,000 cells/well in HepaRG Thaw, Plate, and General Purpose media (HPRG770, Thermo Fisher Scientific), and incubated for 48 hours. 0.5% DMSO was selected as vehicle control to balance the requisite need of DMSO in HepaRG cultures to maintain differentiation (for example, baseline metabolism, proportions of hepatocytes vs. cholangiocytes), while enabling further hepatic receptor pathway activation (for example, PXR and CAR) in response to chemical exposure. 48 hours after plating, the culture medium was replaced with HepaRG Serum-Free Incudtion Media. Cells were exposed to each test chemical in duplicate and maintained in CO2 incubators for another 48 hours. Chemical plates were thawed to room temperature and 200x concentrations of treatment groups were prepared. 8-point conentration-reponse curves were made with the highest exposure at 100 uM, followed by half-log dilutions, all in 0.5% DMSO. Each test plate contained variouse controls, induction positive controls (1mM phenobarbital), cytotoxicity positive controls ([…] aflatoxin B1), vehicle controls (0.5% DMSO), and total lysis controls (0.5% DMSO). Cell morphology images were taken using an Essen IncuCyte FLR automated microscope, with six 96-well plates imaged in about 24 minutes. Images were captured and exported and JPEG files. Spent culture media was transfered to black-well plates for the LDH assay, and remaining media was sorted at -80 C for later use. Cells were treated with RLT buffer and frozen until shipped for gene expression analysis. Total RNA was isolated from the cell suspension in 75 uL of Buffer RLT (Qiagen, Germantown, MD 20874) by Quintiles/Expression Analysis (Durham, NC) using a custom isolation procedure. Total RNA from each plate well was transferred to a preamplification plate. Fluidigm's 96.96 Dynamic ArrayTM (Fluidigm, Amsterdam, the Netherlands) technology was used for gene expression analyses by quantitative reverse transcription polymerase chain reaction (qRT-PCR, performed by Quintiles/Expression Analysis, Durham, NC)89. Standard TaqManTM Assays (Applied Biosystems/ThermoFisher Scientific, Foster City, CA) were used to assess the expression of 93 genes selected based on their selectivity and sensitivity to important hepatic receptors known to be modulated by environmental chemicals; importance in human hepatocyte functionality; and hepatotoxicity. […]

Row | SMILES | outcome | AC50
1 | NC(=O)c1nc(-c2cccc(-c3cc(F)ccc3OCC(F)(F)C(F)(F)F)c2)n[nH]1 | inactive | –
2 | CN1C(=O)N(c2ccccc2Br)Cc2cnc(Nc3ccc4c(c3)OCC(CO)O4)nc21 (stereo not given) | inactive | –
3 | COc1cc(C(=O)NC2CCN(C)CC2)ccc1Nc1ncc2c(n1)N(C1CCCC1)CC(F)(F)C(=O)N2C | – | 86.4 µM (active)
4 | COc1cccc([C@H](O)C2CCN(CCc3ccc(F)cc3)CC2)c1OC | inactive | –
5 | CCCCCCCCOC(=O)c1cc(O)c(O)c(O)c1 | inactive | –
6 | CCCCCCCCOc1ccc(C(=O)c2ccccc2)c(O)c1 | inactive | –
7 | Cc1cn([C@H]2C[C@H](N=[N+]=[N-])[C@@H](CO)O2)c(=O)[nH]c1=O | inactive | –
8 | CN(C)c1ccc(C(=C2C=CC(=[N+](C)C)C=C2)c2ccc(N(C)C)cc2)cc1 | – | 12.5 µM (active)
9 | C[C@]12CC[C@@H]3c4ccc(O)cc4CC[C@H]3[C@@H]1CC[C@H]2O | inactive | –
10 | Cc1cccc2ccccc12 | inactive | –
11 | Cc1ncc(CO)c(CO)c1O | inactive | –
12 | O=c1ccc2ccccc2o1 | inactive | –
13 | OC12N=C(c3ccccc3)SC1Cc1cc(Cl)ccc12 (stereo not given) | – | 1.78 µM (active)
14 | c1ccc2ccccc2c1 | inactive | –
15 | CC(C)(C)c1csc(-c2cc3cc(OCc4ccccc4CC(=O)O)ccc3o2)n1 | – | 50 µM (active)
16 | O=C(O)c1ccccc1C(=O)OCc1ccccc1 | inactive | –
17 | O=C=NCCCCCCN=C=O | inactive | –
18 | CCN(CC)C(=O)c1cc(S(=O)(=O)Cc2ccccc2)c(N2CCC(c3ccccc3)CC2)cc1N(CC)CCN(C)C | inactive | –
19 | CN(C)C(=O)C1(N2CCCCC2)CCN(CC[C@@]2(c3ccc(Cl)c(Cl)c3)CN(C(=O)c3ccccc3)CCO2)CC1 | inactive | –
20 | c1ccc(C[n+]2cccc3ccccc32)cc1 | – | 50 µM (active)

Row | SMILES | outcome | AC50
21 | CC1=CC(=O)/C(=C(/C)O)C(=O)O1 | inactive | –
22 | CC1(C)NC(=O)N(c2ccc([N+](=O)[O-])c(C(F)(F)F)c2)C1=O | inactive | –
23 | c1ccc2n[nH]nc2c1 | inactive | –
24 | CC(C)(c1cc(Br)c(O)c(Br)c1)c1cc(Br)c(O)c(Br)c1 | inactive | –
25 | CCN(Cc1cccc(S(=O)(=O)O)c1)c1ccc(C(=C2C=CC(=[N+](CC)Cc3cccc(S(=O)(=O)O)c3)C=C2)c2ccccc2S(=O)(=O)[O-])cc1 | inactive | –
26 | CC[C@@H]1C[C@H](N(Cc2cc(C(F)(F)F)cc(C(F)(F)F)c2)C(C)=O)c2cc(C(F)(F)F)ccc2N1C(=O)OC(C)C | inactive | –
27 | O=C(O)Cn1c(=O)n(Cc2ccc(Br)cc2F)c(=O)c2ccc(Cl)cc21 | inactive | –
28 | O=C(OCCCCCCOC(=O)c1ccccc1)c1ccccc1 | inactive | –
29 | COCC(C)OCC(C)OCC(C)O (stereo not given) | inactive | –
30 | CCCCCCCCCCCO | inactive | –
31 | CCCCCCCCCCCC[N+](C)(C)C | inactive | –
32 | CCOC(=O)O[C@H](C)OC(=O)c1ccc2c(c1)cc(C(=O)NC1CCN(C(C)C)CC1)n2Cc1cc(-c2ccc(Cl)s2)on1 | inactive | –
33 | CC(C)(O)c1ccc(CNC(=O)c2cccnc2Oc2ccc3nonc3c2)cc1 | inactive | –
34 | CC(C)(C)c1cc(/C=C2\SC(N)=NC2=O)cc(C(C)(C)C)c1O | inactive | –
35 | CCCCCCCCCCCCO | inactive | –
36 | CCCCOC(=O)c1ccc(O)cc1 | inactive | –
37 | CCCCCCCCN(C)CCCCCCCC | inactive | –
38 | O=C1CCC(C2CCCCC2)CC1 | inactive | –
39 | CC(O)CC(C)(C)O (stereo not given) | inactive | –
40 | O=CCCCC=O | inactive | –
